GBA mod – alters purified human glucocerebrosidase activity; P04062; AID 360; actives 1.1% (n = 48,000); purified enzyme, resorufin glucoside fluorescence (screen aimed at inhibitors), 20 min; Potency, µM; in the data active = potency below about 15 µM; inconclusive = mostly about 16 µM to 33 µM;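 note: the screen sought inhibitors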
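Normal human glucocerebrosidase (0.2 nM final) was assayed with resorufin β-D-glucopyranoside (30 uM final) in 50mM citric acid/KH2PO4, 10mM sodium taurocholate, 0.01% tween-20, pH 5.9. Compounds were titrated; fluorescence (Ex 548, Em 600) read after 20 min at RT.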
Luciferase inh – inhibitors of firefly luciferase; P08659; purified firefly luciferase, luminescence, 8 min; Potency, µM (titrated, usually from 57.1 µM), for the others: at the top dose activity change, negative = inhibition, usual class: inhibitors; actives 2.2% (n = 72,000); active = well fitted inhibition curve with a large enough effect; inconclusive = small, poorly fitted or top-dose-only effect; note: % is set by controls: 0 for no effect and ±100 for the full control effect; nearly all actives have a fitted effect of over 40% in size
Target sequence (P08659 whole entry, looked up): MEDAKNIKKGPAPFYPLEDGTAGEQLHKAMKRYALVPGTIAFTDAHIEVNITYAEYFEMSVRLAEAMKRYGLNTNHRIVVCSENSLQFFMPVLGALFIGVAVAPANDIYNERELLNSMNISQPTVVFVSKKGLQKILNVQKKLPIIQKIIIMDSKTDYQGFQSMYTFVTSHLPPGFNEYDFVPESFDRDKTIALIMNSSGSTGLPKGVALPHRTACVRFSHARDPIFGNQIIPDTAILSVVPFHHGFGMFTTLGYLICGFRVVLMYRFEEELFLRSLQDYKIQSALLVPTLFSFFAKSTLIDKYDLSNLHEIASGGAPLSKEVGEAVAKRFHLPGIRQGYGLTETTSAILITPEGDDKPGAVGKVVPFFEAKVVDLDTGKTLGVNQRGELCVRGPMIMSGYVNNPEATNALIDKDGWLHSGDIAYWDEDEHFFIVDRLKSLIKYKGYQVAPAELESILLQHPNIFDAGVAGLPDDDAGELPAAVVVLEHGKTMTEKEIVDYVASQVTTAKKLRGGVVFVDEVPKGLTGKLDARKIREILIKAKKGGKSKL
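Firefly luciferase (PKLight detection mix) with 10 uM ATP in pH 7.2 imidazole buffer (KCl, MgCl2, Tween 20, BSA). Compounds tested across a concentration series (qHTS). Luminescence read after 8 min at ambient temperature.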
PK Bst – alters activity of Bacillus stearothermophilus pyruvate kinase; purified pyruvate kinase, luminescence ATP production; ribose 5-phosphate activator present at AC10; Potency, µM; actives 1.2% (n = 51,000); AID 361; in the data active = potency below about 11 µM; inconclusive = mostly about 12 µM to 25 µM;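 the screen sought inhibitors and activators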;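 note: scaled between full activation by ribose 5 phosphate and full inhibition by luteolin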
Starred values were filed as active, the others as inactive; i = inactive; ? = inconclusive; . = no result shown; ! = not confirmed by another sample; [ ] = dose if it differs, or a comment. In the library only some 3.2% were active in any assay of this set; here they are far more common. Potency is the fitted concentration of half-maximal effect.

SMILES	GBA mod	Luciferase inh	PK Bst
CCOC(=O)c1ccc(N)cc1	.	2%[25.5 µM]	.
N#Cc1cc2sc3nc4ccccc4n3c2cc1C#N	>77	0%	>57
O=C(Nc1cccc(F)c1)N1CCC2(CC1)CCN(C(=O)c1csnn1)CC2	.	-1%[11.4 µM]	.
COCC(=O)Nc1nc2ccc(C)cc2s1	>77	20µM*	i
CCCNC(C)(C)COC(=O)c1ccccc1	.	-1%[25.5 µM]	.
O=c1[nH]c(-c2ccccc2O)nc2c1CCCC2	7.5*	-1%	>57
Cc1ccc(C)c(S(=O)(=O)Nc2ccccc2C(=O)Nc2cc(C)on2)c1	4.8*	1%	>57
Cc1ccc2cc(C#N)c(NCc3ccco3)nc2c1	12*	-1%	>57
COc1cccc(-c2ccc3ncnc(NCCN4CCOCC4)c3c2)c1	.	-1%[2.29 µM]	.
NC1=C2NC=N[C@@H]2N(C/C=C\c2ccccc2)C=N1	.	0%[11.4 µM]	.
Cc1ccccc1-c1coc2cc(O)ccc2c1=O	>77	2%	>57
CCCN1Cc2cccc(C(=O)Nc3ccc(N4CCN(CC)CC4)cc3)c2C1=O	?	-27%	.
COc1ccc(-c2noc(-c3ccccc3C(=O)Nc3cccc(OC)c3)n2)cc1	>77	?	.
O=C(c1ccccc1)c1ccc(N2CCNCC2)cc1	>77	-2%	>57
CCCCOC(=O)c1ccc(Nc2ncnc3nc[nH]c23)cc1	.	1%	.
CCC(=O)Oc1ccc(-c2nc(-c3cccnc3)no2)cc1	7.8*	13µM*	?
CCCn1nnc(NC(=O)c2ccco2)n1	>77	-5%	>57
C/C(=C\C(=O)c1ccc(C)o1)Nc1ccc2c(c1)OCO2	>77	-15%	.
CCCN1C(=O)c2ccc(C(=O)Nc3nccs3)cc2C1=O	>77	13µM*	>57
COc1ccccc1C(=O)Nc1ccc2c(c1)OCCO2	>77	16µM*	i
O=C(OC1CCOC1=O)c1ccc2ccccc2n1 (stereo not drawn)	>77	-2%	>57
O=C(COc1ccc2c(c1)OCO2)NC12CC3CC(CC(C3)C1)C2	.	-2%	>57
COc1ccc(C(=O)Nc2nccs2)cc1OC	.	-7%	.
COc1ccc(N2CCN(S(=O)(=O)/C=C/c3ccccc3)CC2)cc1	>77	-1%	>57
CC(=O)NC1(c2ccccc2)CCN(c2nc(C)cc(C)n2)CC1	>77	-1%	>57
SMILES	GBA mod	Luciferase inh	PK Bst
COCCNc1nc(-c2ccccc2OC)nc2ccccc12	.	-1%[2.29 µM]	.
Cc1cc2nc3c(c(=O)n2[nH]1)CCCC3	.	2%	.
N#C[C@H]1CN[C@H](N)N[C@@H]1N	.	2%[11.4 µM]	.
O=C(c1cc2c(s1)-c1ccccc1OC2)N1CCN(c2ccccn2)CC1	.	1%	.
Cc1nc2cc(NC(=O)N3c4ccccc4CC3C)ccc2n1C (stereo not drawn)	?	5µM*	9.5*
N#Cc1nc(Cc2cccc3ccccc23)oc1NCCCN1CCOCC1	>77	2%	>57
COc1ccc(/C=C\C(=O)Nc2ccccc2C(=O)O)cc1OC	.	32µM*!	.
COC(=O)c1ccc(-c2nc(-c3ccc(Br)o3)no2)cc1	.	-7%	.
O=C(Nc1ccc(NC(=O)c2ccco2)nc1)c1cccnc1	>77	25µM*	.
Cc1cc(C(=O)Nc2nc3c(s2)CCCC3)no1	>77	25µM*	i
CCOC(=O)c1cccc(NC(=O)CSc2nnc(COc3ccccc3)n2CC)c1	>77	1%	>57
Cc1ccccc1C(=O)Nc1ccc2c(c1)OCO2	>77	16µM*	?
c1ccc2c(Oc3ccc4c(c3)OCO4)nncc2c1	>77	16µM*	i
O=S(=O)(c1ccccc1)N1CCC2(CCCN(Cc3nccs3)C2)CC1	.	-1%[11.4 µM]	.
COc1ccc2nccc(SCC(=O)O)c2c1	.	0%[11.4 µM]	.
CCCn1c(-c2ccc(OC)cc2)nc2ccccc21	.	-5%	.
COc1ccc(C(=O)N2CCC[C@@]3(CCN(C(=O)Nc4ccccc4)C3)C2)cc1	.	-3%[11.4 µM]	.
O=C(Nc1ccc2oc(-c3ccncc3)nc2c1)c1cccs1	>77	-10%	3.6*
O=C(CCc1nc2ccccc2[nH]1)Nc1ccccc1	?	-2%	>57
COc1ccc(O[C@H]2C=C[C@@H](c3ccccc3)O[C@H]2COC(=O)N2CCCCC2)cc1	.	0%[11.4 µM]	.
COc1ccccc1C(=O)Nc1ccccn1	>77	16µM*	?
CCC(=O)Nc1ccc2c(c1)nc1n2CCSC1	>77	-7%	>57
Cc1ccc(SCc2nc(-c3ccccn3)no2)cc1	>77	-4%	>57
CCOc1ncccc1C(=O)Oc1ccc2c(c1)OCO2	i	1%	>57
O=C(NCCN1CCOCC1)c1cccs1	>77	-1%	>57
c1cncc(-c2noc(-c3ccco3)n2)c1	.	-12%	.

Screening data from PubChem.
